SW480 rereplic – DNA re-replication induction in SW480 cells; SW480 DNA re-replication, Hoechst DNA content imaging, 48 h; Potency, µM (highest dose often 46.1 µM), inactives show at the top dose re-replication activation, hits mostly activators; 340,000 compounds, 1.8% hits; AID 624297; also: % of control where 0% means no effect; nearly all actives have a fitted effect of over 55% in size
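First, 250 cells per well were seeded. Next, compound or vehicle (23 nL) was pinned in, plates sat 48 hr at 37 C. Finally Hoechst was added for 40 min before fluorescence scanning.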
HT1080 IDH1KD tx – kills HT-1080 cells with IDH1 knockdown | HT-1080 IDH1 knockdown viability, ATP luminescence, 48 h | Potency, µM (doses to about 46.1 µM), for inactives: top-dose activity, negative = toxicity, usual class: cytotoxic | 360,000 compounds, 2% hits;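 also: 0% = DMSO wells and -100% = cell-free medium wells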
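Assay cells: HT-1080 with IDH1 knockdown, 750 per well, RPMI/5% FBS. Exposure: 48 h at 37 °C following 2 h pre-incubation. Read: CellTiter-Glo luminescence; fitted concentration-response, curve class assigned.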
KB-3-1 tox – KB-3-1 parental cell cytotoxicity. KB-3-1 viability, CellTiter-Glo ATP luminescence, 72 h. Potency, µM (doses to about 46.1 µM), actives largely listed as cytotoxic. 400,000 compounds, 1.4% hits. AID 1347075; also: % is scaled to controls: 0 for no effect and ±100 for the full control effect; nearly all actives have a fitted effect of over 60% in size
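KB-3-1 parental drug-naive adenocarcinoma cells in DMEM/10% FBS, incubated 72 h at 37 C with pin-transferred compounds across a concentration series. Viability by CellTiter-Glo luminescence; concentration-response curves fitted after normalization.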
KB-V1 MDR tox – kills drug-selected multidrug resistant KB-V1 cells; KB-V1 MDR cells viability, CellTiter-Glo, 72 h; Potency, µM (titrated, usually from 46.1 µM), actives largely listed as cytotoxic; 400,000 compounds, 3.4% hits; also: % is scaled to controls: 0 for no effect and ±100 for the full control effect; nearly all actives have a fitted effect of over 60% in size
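qHTS viability screen in drug-selected KB-V1 MDR cells: 72 h compound treatment at 37 degrees C, ATP luminescence end point.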
HT1080-NT tox – kills 2HG-producing HT-1080-NT fibrosarcoma cells. HT-1080-NT fibrosarcoma viability, CellTiter-Glo ATP luminescence, 48 h. Potency, µM (series often up to 46.1 µM), for the others: at the top dose activity, negative = less viability, most hits filed as cytotoxic. 360,000 compounds, 1.6% hits. AID 686970;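 also: NT is the 2HG producing partner of a matched IDH1 knockdown line; 0% = DMSO-treated cells and -100% = media-only wells without cells; nearly all actives have a fitted effect of over 55% in size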
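Viability of the 2HG-overproducing fibrosarcoma line after 48 hours of compound exposure at 37 degrees C was determined by luminescence with CellTiter-Glo, and concentration-effect curves were then fitted and categorized.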
MCF10A rereplic – DNA re-replication induction in MCF 10a cells; MCF 10A DNA re-replication, Hoechst nuclear intensity, 48 h; Potency, µM (doses to about 46.1 µM), inactives show top-dose activity, positive = re-replication, most hits filed as activators; 350,000 compounds, 2.9% hits; AID 624296; also: % of control where 0% means no effect; nearly all actives have a fitted effect of over 50% in size
Active calls of the source: *; i = inactive; ? = inconclusive; · = no result given; ! = repeats disagree; [ ] = remark or other dose. This is a sample that favours compounds with a hit; in the whole collection about 7.9% have one here. Calls follow the shape of the dose curve; as a rule, active = well fitted curve in the direction sought with a large enough effect; inconclusive = small, poorly fitted or top-dose-only effect, or another doubt; inactive = no such curve, though single readings can be large; an effect the other way counts as inactive or inconclusive. Potency is read from the fitted curve at half-maximal effect.

SMILES	SW480 rereplic	HT1080 IDH1KD tx	KB-3-1 tox	KB-V1 MDR tox	HT1080-NT tox	MCF10A rereplic
O=C1C=C(N(CCO)Cc2ccccc2)c2ccccc2C1=O	15µM*	15µM*	?	18µM*	8.2µM*	6.5µM*
CC1CCCN(S(=O)(=O)c2ccc(C(=O)Nc3nnc(-c4ccco4)o3)cc2)C1 (centres undefined)	?	17%	?	7.3µM*	-8%	20%
Cc1ccc(NC(=O)CSC2=C(C#N)C(c3ccco3)C3=C(CCCC3=O)N2)cc1 (centres undefined)	-1%[9.22 µM]	4%	i	i	-2%	?
CC(C)Nc1nc(N)c(C(=O)C23CC4CC(CC(C4)C2)C3)s1	21%	-4%	i	i	-1%	23µM*
O=C1C=CC(=O)N1c1ccc2c(c1)C(NC(=O)C(F)(F)F)c1ccccc1-2 (centres undefined)	8.2µM*	?	·	·	0%	?
CC(=O)N(C(C)=O)c1ncc2c([nH]c3ccccc32)c1C#N	-1%	7.1µM*	i	6.5µM*	11µM*	-1%
CN(C(=O)c1ccccc1C(=O)OCC(=O)Nc1ccc(S(N)(=O)=O)cc1)c1ccccc1	?	19%	i	i	15%	12%
Cc1ccccc1C(=O)NC(=S)NCCN1CCOCC1	-5%	16%	i	i	10%	-1%
COc1ccc2c(c1)OC[C@H]1[C@H]2N2C(=O)CN(Cc3ccccc3)C(=O)[C@@]2(C)[C@H]1c1ccccc1	5%	-1%	?	i	-1%	0%
CCc1ccccc1NC(=O)COC(=O)c1c(C)nsc1NC	?	-11%	i	i	4.1µM*	3%
CC(O)(c1cccnc1)c1nc(-c2cccc(C#N)c2)cs1 (centres undefined)	·	1%	i	i	6%	·
N/C(=N\OC(=O)c1cccc2ccccc12)c1ccccn1	0%	26µM*	i	i	?	4%
Cc1cc2nc(C3CCN(Cc4nnnn4Cc4ccccc4)CC3)[nH]c2cc1C	-3%	?	?	?	2.5µM*	1%
COc1ccccc1N1CCN(CCCCN2C(=O)C3CCCCN3C2=O)CC1 (centres undefined)	-4%[9.22 µM]	-19%	i	i	-25%	-1%
Oc1ccc2ccccc2c1/C=N/Nc1nnc(-c2ncc[nH]2)c2ccccc12	0.65µM*	5.2µM*	?	?	5.8µM*	?
O=C(CNc1ccccc1-c1ccccc1)NCc1ccccc1	5%	-2%	i	16µM*	-2%	15%
O=C(Nc1cccc(Cl)c1)N(Cc1nc2ccccc2c(=O)[nH]1)Cc1cccs1	-4%	-11%	i	16µM*	-3%	4%
O=C(NCc1ccccc1Br)c1ccncc1	15%	3%	i	i	3%	2%
c1ccc(-c2nnc3sc(CN4CCC5(CC4)OCCO5)cn23)cc1	-2%	-17%	i	21µM*	-13%	-3%
CCCCNc1c(-c2ccc(SC3CCCCC3)cc2)nc2cnccn12	?	?	i	37µM*!	?	?
O=C(Nc1ccc(Cl)c(S(=O)(=O)N2CCCCC2)c1)c1cnccn1	-21%	-14%	i	i	0%	0%
CCCCOC(=O)c1ccc(Nc2nc3ccc(C(=O)c4ccccc4)cc3n3cnnc23)cc1	·	·	i	i	·	·
COc1ccc(OC)c(CNC(=O)COc2cc(=O)n(C)c3ccccc23)c1	2%	-4%	i	18µM*	1%	7%
O=C(NNC(=O)c1ccc(-n2cncn2)c([N+](=O)[O-])c1)c1cccc(Cl)c1	26%	13%	i	?	15%	?
Nc1c(S(=O)(=O)c2cccs2)c2nc3ccccc3nc2n1/N=C/c1cccc(O)c1	?	21µM*	?	?	?	6.5µM*
SMILES	SW480 rereplic	HT1080 IDH1KD tx	KB-3-1 tox	KB-V1 MDR tox	HT1080-NT tox	MCF10A rereplic
CC(C)CCSc1nc(N)c(C#N)cc1C#N	-1%	-29%	i	21µM*	-21%	17%
O=C(O)c1cc(-c2ccc(Cl)c(Cl)c2)n(-c2ccc(F)cc2)n1	-28%	11%	i	i	17%	1%
COc1cccc(NC(=O)CN(C)C(=O)Cc2ccc3c(c2)OCCO3)c1	3%	20%	i	?	4%	0%
N=C1/C(=C/c2ccc(-c3cccc(C(=O)O)c3)o2)C(=O)N=C2SC=C(c3ccccc3)N12	-3%	2%	i	i	-16%	5.8µM*
Cn1c(SCC(=O)Nc2ccccc2-c2ccccc2)nnc1-c1ccco1	?	1%	i	18µM*	-2%	10%
Cc1ccccc1Sc1ncnc2onc(C)c12	-8%	-4%[9.24 µM]	?	i	-4%	?
CCOC(=O)c1cnc2c(c(C)nn2C)c1Oc1ccc(Cl)cc1	2%	-27%	?	3.3µM*	-22%	16%
O=C1NCC(=O)N2C(c3ccccc3)c3[nH]c4ccccc4c3C[C@@H]12 (some centres undefined)	-32%	-4%	i	i	-7%	1%
CC1=CC(C)(C)Nc2ccc(OC(=O)CCN3C(=O)c4ccccc4C3=O)cc21	9.2µM*	?	?	?	?	6.5µM*
Cn1c(=O)[nH]c(=O)c2c1nc1n(CCO)c(-c3ccccc3)cn21	·	·	i	i	·	·
CCOC(=O)Cn1c(COc2ccccc2OC)[n+](C)c2ccccc21	?	11%	i	i	-6%	0%
Cn1c(SCc2nc3ccccc3[nH]2)nnc1-c1cccs1	-5%	16%	i	21µM*	8%	7%
CC1=CCC(C(C)(C)O)CC1 (centres undefined)	0%	·	·	·	·	6%
COc1cccc(C2C3=C(N=c4s/c(=C\c5cccc(O)c5)c(=O)n42)c2ccccc2CC3)c1OC (centres undefined)	?	?	?	16µM*	-23%	9%
CCOC(=O)c1[nH]c2ccc(OC)cc2c1NC(=S)N1CCN(c2cccc(C)c2C)CC1	?	?	i	i	?	15µM*
